# Reference: PubChem BioAssay AID2391 (Southern Research Specialized Biocontainment Screening …, 2010)
# Several values for one entry are separate records, joined by “and”; a condition that tells them apart may be missing. Equal values may be shown once. Out of some 310,000 compounds screened, about 410 (0.13%) were called active. About 2% were inconclusive and are not listed. A selection follows. Results with a measured potency or affinity are listed apart. A number with no mark means an inactive call. The rule behind the calls is not given here.
# Assay: RSV antiviral activity via CPE protection, HEp-2 cells, primary 10 µM value included (AID 2391)
# Conditions: RSV-induced CPE inhibition, at 10 µM, hits give high values
row,SMILES,CPE inhibition
1,C/C(=N\O)c1oc2ccc3c(C)cc(=O)oc3c2c1C,21.3%
2,Cc1ccc(/C(=N\O)c2oc3c(C)c4oc(=O)cc(C)c4cc3c2C)cc1,-1.6%
3,CCC(Cc1ccccc1)NC(=O)C1CC1 (stereo not drawn),-0.41%
4,O=[N+]([O-])c1ccc(CN2CCN(c3ccc([N+](=O)[O-])cc3)CC2)cc1,8.04%
5,COc1ccc(CNC(=S)NCc2ccc(OC(C)C)cc2)cc1,3.45%
6,CC(C)c1ccc(Nc2ncccc2C(=O)O)cc1,10.4%
7,COc1ccc(Nc2ncccc2C(=O)O)cc1,-0.34%
8,CCOC(=O)c1c(C)nc2c(c1C)/C(=N/O)CC(C)(C)C2,5.56%
9,COc1ccccc1CNC(=O)c1ccc(CS(=O)Cc2cccc(Cl)c2)o1 (stereo not drawn),4.42%
10,Cc1nn(-c2ccc([N+](=O)[O-])cc2)c2c1C(c1ccc(OC(F)F)cc1)N1C(=N2)C(=O)Nc2ccccc21 (stereo not drawn),6.37%
11,Cc1ccc(C2c3c(C)nn(-c4ccc([N+](=O)[O-])cc4)c3N=C3C(=O)Nc4ccccc4N32)cc1 (stereo not drawn),3.63%
12,O=C(c1ccc(F)cc1)C1CCN(C(=S)Nc2ccccc2Cl)CC1,2.44%
13,Cc1nn(Cc2ccc(Cl)cc2)c(C)c1NC(=O)c1cc(C(C)C)on1,7.7%
14,Cc1cc(C(=O)Nc2c(C)nn(Cc3c(Cl)cccc3Cl)c2C)no1,-0.07%
15,Cc1cc(C)n2nc(C(=O)N/N=C/c3c4ccccc4cc4ccccc34)nc2n1,3.03%
16,CCCCN(CC)Cc1c(C)[nH]c2c(ccc3ccccc32)c1=O,0.96%
17,COc1ccc(S(N)(=O)=O)cc1-c1nnc2c3ccccc3c(C)nn12,6.57%
18,Cc1ccccc1-c1nnc2c3ccccc3c(C)nn12,-1.91%
19,COc1ccc(S(=O)(=O)NCc2ccco2)cc1N(C)S(=O)(=O)c1ccccc1,2.02%
20,COc1ccc(-c2nnc3c4ccccc4c(C)nn23)cc1,4.75%
21,COc1ccc(S(=O)(=O)NCc2ccco2)cc1NC(=O)c1ccccc1,3.54%
22,Cc1nn2c(-c3ccccc3)nnc2c2ccccc12,-0.87%
23,Cc1ccc(N2C(=O)c3ccc(N)cc3C2=O)cc1,1%
24,COc1cc(SC)ccc1C(=O)Nc1ccc2c(c1)OCCO2,49.8%

row,SMILES,CPE inhibition
1,CC(=O)Nc1ccc(OCC(O)Cn2nc(C)nc2C)cc1 (stereo not drawn),-1.49%
2,COc1ccc(CN(C(=O)c2oc3cc(C)c(C)cc3c2C)C2CCS(=O)(=O)C2)cc1OC (stereo not drawn),5.1%
3,Cc1ccc(Cl)cc1NS(=O)(=O)c1ccc2oc(=O)ccc2c1,15.7%
4,O=C(COC(=O)c1ccc(OC(F)F)cc1)NC(=O)NC1CCCC1,2.84%
5,CC(=O)Nc1ccc(NC(=O)CCn2nnc3ccccc32)cc1,-1.57%
6,C=CCNC(=O)COC(=O)c1cc(S(=O)(=O)N2CCCCC2)ccc1Cl,0.67%
7,O=C(O)c1cc(-c2cccs2)nc2ccc(F)cc12,-0.75%
8,O=C(O)c1cc(-c2ccc(-c3ccc(F)cc3)o2)nc2ccccc12,7.68%
9,COc1ccc(-c2cc(C(=O)O)c3ccccc3n2)c(OC)c1,0.21%
10,COc1ccc(-c2cc(C(=O)N3CCCC3)c3ccccc3n2)cc1,3%
11,O=S(=O)(c1ccc(C2CCCCC2)cc1)N1CCOCC1,15.3%
12,O=C(CO/N=C/c1ccccc1)Nc1c(F)c(F)c(F)c(F)c1F,2.75%
13,COc1ccc(NC(=O)CN(C)C(=O)CCCc2nc3ccccc3s2)cc1,2.07%
14,Cc1cc(Cl)ccc1OCCCC(=O)N1CCN(C(=O)c2ccco2)CC1,17.5%
15,Cc1cc(SCC(=O)c2ccccc2)n2ncc(-c3ccccc3)c2n1,4.59%
16,Cc1ccc2nc(C)cc(SCC(=O)N/N=C/c3ccco3)c2c1,1.6%
17,Cn1c2ccccc2c(=O)c2c(=O)n(Cc3ccco3)c(-c3ccc(C(C)(C)C)cc3)nc21,6.32%
18,COCCn1c(-c2cccc(Br)c2)nc2c(c(=O)c3ccccc3n2C)c1=O,45.9%
19,CCc1nc2sc3ccccc3c(=O)c2c(=O)n1Cc1ccco1,10.5%
20,COCCn1c(-c2ccc(Cl)cc2)nc2c(c(=O)c3ccccc3n2C)c1=O,8.68%
21,COc1ccc(Cn2c(-c3ccccc3C)nc3c(c(=O)c4ccccc4n3C)c2=O)cc1,52.8%
22,COc1ccc(Cn2c(-c3ccco3)nc3c(c(=O)c4ccccc4n3C)c2=O)cc1,12.4%
23,CCCCCc1nc2c(c(=O)c3ccccc3n2C)c(=O)n1Cc1ccc(OC)cc1,56.9%
24,COc1ccc(Cn2c(-c3ccc(C)cc3)nc3c(c(=O)c4ccccc4n3C)c2=O)cc1,3.47%

row,SMILES,CPE inhibition
1,COc1ccc(N2CCN(CCNS(=O)(=O)c3ccc(C)cc3)CC2)cc1,-1.19%
2,CCCCOc1ccc(Cl)cc1CSc1n[nH]c(C)n1,-1.27%
3,CC(NC(=O)c1c(F)cccc1Cl)c1ccc(-n2ccnc2)cc1 (stereo not drawn),2.43%
4,COc1cnn(-c2ccccc2)c(=O)c1SCc1ccc(Cl)c(Cl)c1,5.77%
5,Fc1ccccc1NC(=S)N1CCN(C/C=C/c2ccccc2)CC1,0.73%
6,Cc1ccc(C)c(S(=O)(=O)N/N=C/c2ccc(N(C)C)cc2)c1,-0.72%
7,c1ccc2c(c1)nc1n2CN(Cc2ccc3c(c2)OCO3)CN1,1.87%
8,Cc1csc(=O)n1CCC(=O)OCC(=O)NNC(=O)c1ccccc1,-2.48%
9,COc1ccc(CCn2c(C(C)C)nc3c(c(=O)c4ccccc4n3C)c2=O)cc1,4.88%
10,COc1ccc(CCn2c(-c3ccccc3)nc3c(c(=O)c4ccccc4n3C)c2=O)cc1,2.88%
11,Cc1ccc(NC(=O)c2cn(-c3cccc(C)n3)cn2)cc1,3.46%
12,CC(C)C[C@H](NC(=O)c1nc[nH]c1C(=O)NC1CCN(C(=O)OC(C)(C)C)CC1)C(=O)OC(C)(C)C,0.16%
13,CC(C)C[C@H](NC(=O)c1nc[nH]c1C(=O)N[C@@H](CC(C)C)C(=O)OC(C)(C)C)C(=O)OC(C)(C)C,-5.5%
14,COc1ccc(Cn2cnc3c4cc(F)ccc4n(C)c3c2=O)cc1,1.16%
15,Cc1occc1C(=O)Nc1cc(C(C)(C)C)on1,-1.18%
16,CC(C)(C)c1cc(NC(=O)c2ccco2)no1,2.28%
17,COc1ccc(N(C(=O)CNC(=O)c2ccco2)C(C(=O)NC2CCCC2)c2cccnc2)cc1 (stereo not drawn),-0.22%
18,NC(=O)c1ccsc1NC(=O)COC(=O)C1CC2CCCC(C1)C2=O (stereo not drawn),1.41%
19,COc1ccc(Cl)cc1C(=O)N(Cc1nc(-c2cccc(C)c2)no1)C(C)C,10.2%
20,COc1ccccc1C(=O)N(Cc1nc(-c2ccc(Cl)cc2)no1)C(C)C,2.22%
21,CC(C)NS(=O)(=O)c1ccc(CCC(=O)N2CCCC2)cc1,1.63%
22,CCC1CCCCN1C(=O)c1ccc2nc(Cc3ccc(OC)cc3)oc2c1 (stereo not drawn),20.7%
23,Cc1cccc(NC(=O)CNC(=O)CN2C(=O)NC3(CCCCC3C)C2=O)c1C (stereo not drawn),-0.96%
24,CC1CCCCC12NC(=O)N(CC(=O)Nc1ccccc1-c1ccccc1)C2=O (stereo not drawn),-0.96%

row,SMILES,CPE inhibition
1,COc1ccc(C(=O)NCc2cc(C)nc3ccccc23)cc1OC,19%
2,CCOCCCNC(=O)C1CCN(Cc2cccc(OCc3ccccc3)c2)CC1,-0.9%
3,CCOC(=O)Cn1nnnc1C(C(C)C)N(Cc1cc2c(C)cc(C)cc2[nH]c1=O)C1CCCC1 (stereo not drawn),9.34%
4,CCOC(=O)Cn1nnnc1C(CC)N(Cc1cc2ccc(C)cc2[nH]c1=O)C1CCCC1 (stereo not drawn),0%
5,CN(Cc1ccccc1)C(=O)CN1C(=O)c2ccc([N+](=O)[O-])cc2C1=O,1.1%
6,CC(=O)Nc1ccc(NC(=O)COc2ccc(Cl)cc2Cl)cc1,5.13%
7,N#CCCN(CCC#N)C(=O)COc1ccc(Cl)cc1Cl,2.86%
8,COc1ccc(NC(=O)Nc2ccc3c(c2)CCC3)c(OC)c1,3.19%
9,CCOc1ccccc1NC(=O)Nc1ccc2c(c1)CCC2,7.85%
10,COc1cc(C(=O)NCCC(=O)NC2CCCc3ccccc32)cc(OC)c1OC (stereo not drawn),0.19%
11,O=C(Cc1ccc(Br)cc1)NC1CCCc2ccccc21 (stereo not drawn),2.96%
12,O=C(CCl)NC1CCCc2ccccc21 (stereo not drawn),-0.24%
13,O=C(NC1CCCc2ccccc21)c1ccc(Br)cc1 (stereo not drawn),6.09%
14,O=c1c2ccccc2ncn1Cc1ccc(Cl)c(Cl)c1,3.3%
15,Cc1cc(C)[n+]2n1C(=O)C(c1ccccc1)=C2[O-],3.89% and 3.76%
16,O=c1c2ccccc2nc2n1C(CSCc1ccc(Cl)cc1Cl)CS2 (stereo not drawn),5.16%
17,O=C(Nc1ccccc1SCC1CSc2nc3ccccc3c(=O)n21)c1ccccc1 (stereo not drawn),2.48%
18,Nc1ccccc1SCC1CSc2nc3ccccc3c(=O)n21 (stereo not drawn),2.42%
19,O=c1c2ccccc2nc2n1C(CSc1ccc(F)cc1)CS2 (stereo not drawn),2.75%
20,COc1cccc(SCC2CSc3nc4ccccc4c(=O)n32)c1 (stereo not drawn),7.09%
21,O=c1c2ccccc2nc2n1C(CSc1ccccc1)CS2 (stereo not drawn),1.34%
